Results: PubChem BioAssay (NCI)
This is part of a sample that, as a whole, favours compounds with a hit. Of some 79,000 tested, about 15% had one in any assay. Calls of active or inactive are those of the source. Cut-off read from the data, not from the text of the source: active = growth inhibition above about 70%; inactive = the rest.

Columns and labels:
[1] = NCI Yeast Anticancer Drug Screen. Data for the rad52 strain (AID 147);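 note: 0% = growth of vehicle-treated control cultures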; conditions: S. cerevisiae rad52 mutant growth inhibition, active compounds read high
In short: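 Vehicle-treated cultures served as the reference for growth inhibition of compound-exposed yeast bearing a DNA repair mutation.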

[2] = NCI Yeast Anticancer Drug Screen. Data for the wt1 strain (AID 149);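 note: 0% = growth of vehicle-treated wt1 cultures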; conditions: S. cerevisiae wt1 strain (SPY 50644) growth inhibition, active compounds read high
In short: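 Measured: growth of wt1 yeast under compound versus vehicle treatment, reported as inhibition.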

[3] = NCI Yeast Anticancer Drug Screen. Data for the rad50EPP+ strain (AID 151);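 note: 0% = growth of vehicle-treated control cultures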; conditions: S. cerevisiae rad50 mutant strain, active compounds read high
In short: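 In this screen, rad50EPP+ yeast were exposed to compounds. Growth inhibition was scored against vehicle-treated controls.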

[4] = NCI Yeast Anticancer Drug Screen. Data for the mgt1 strain (AID 153); conditions: S. cerevisiae mgt1 mutant growth inhibition, active compounds read high
In short: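 mgt1 strain exposed; growth vs vehicle control recorded as inhibition.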

[5] = NCI Yeast Anticancer Drug Screen. Data for the rad50 strain (AID 155);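 note: 0% = growth of vehicle-only cultures of the same strain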; conditions: S. cerevisiae rad50 strain growth inhibition, active compounds read high
In short: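 Growth of the mutant yeast was measured after compound exposure and referenced to vehicle-treated cultures.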

[6] = NCI Yeast Anticancer Drug Screen. Data for the mec2-1 strain (AID 157); conditions: S. cerevisiae mec2-1 strain, active compounds read high
In short: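 Vehicle-treated cultures served as reference for growth inhibition of compound-exposed mec2-1 yeast.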

[7] = NCI Yeast Anticancer Drug Screen. Data for the rad14 strain (AID 159);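 note: 0% = growth of vehicle-treated control cultures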; conditions: S. cerevisiae rad14 strain growth inhibition, active compounds read high
In short: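 Here, inhibition of yeast growth was measured after compound exposure, using a strain with a genetic defect in DNA damage repair and vehicle-treated cultures as the reference.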

[8] = NCI Yeast Anticancer Drug Screen. Data for the sgs1 mgt1 strain (AID 161);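 note: 0% = growth of cultures given vehicle only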; conditions: S. cerevisiae sgs1 mgt1 strain, active compounds read high
In short: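 Test agents were incubated with a DNA-repair-mutant yeast strain. Growth was then read and compared against vehicle-treated controls.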

[9] = NCI Yeast Anticancer Drug Screen. Data for the CLN2oe strain (AID 163);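 note: 0% = growth of vehicle-only control cultures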; conditions: S. cerevisiae CLN2oe strain, active compounds read high
In short: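 Inhibition relative to vehicle-treated yeast is reported. Cells: strain with genetic alteration in cell-cycle control, grown with compound.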

[10] = NCI Yeast Anticancer Drug Screen. Data for the cln2 rad14 strain (AID 165);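 note: 0% = growth equal to vehicle treated cultures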; conditions: S. cerevisiae cln2 rad14 strain, active compounds read high
In short: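 Each compound was tested on cln2 rad14 yeast. Inhibition of growth was calculated against vehicle-exposed controls.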

[11] = NCI Yeast Anticancer Drug Screen. Data for the bub3 strain (AID 167); conditions: S. cerevisiae bub3 mutant strain, active compounds read high
In short: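 Whole-cell yeast assay. The mutant strain was incubated with compounds, and growth inhibition was determined by comparison with vehicle-treated cells.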

[12] = NCI Yeast Anticancer Drug Screen. Data for the wt2 strain (AID 169);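 note: 0% = growth of vehicle-treated yeast cultures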; conditions: S. cerevisiae wt2 strain growth inhibition, active compounds read high
In short: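 Inhibition of yeast growth was determined after compound treatment, normalised to controls receiving only vehicle.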

[13] = NCI Yeast Anticancer Drug Screen. Data for the mlh1 strain (AID 171);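 note: 0% = growth of vehicle-treated control cultures of the same strain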; conditions: S. cerevisiae mlh1 strain growth inhibition, active compounds read high
In short: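 Vehicle-normalised growth inhibition of a repair- or checkpoint-altered yeast strain following compound treatment.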

[14] = NCI Yeast Anticancer Drug Screen. Data for the sgs1 strain (AID 173);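 note: 0% = growth of vehicle-only control cultures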; conditions: S. cerevisiae sgs1 mutant, active compounds read high
In short: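 Screen format: yeast with repair or checkpoint alterations, compound exposure, growth read relative to vehicle.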

[15] = NCI Yeast Anticancer Drug Screen. Data for the mlh1 rad18 strain (AID 175); conditions: S. cerevisiae mlh1 rad18 strain growth inhibition, active compounds read high
In short: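 Vehicle-treated cultures served as the reference for growth inhibition in a yeast strain carrying DNA damage repair alterations exposed to each compound.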

[16] = NCI Yeast Anticancer Drug Screen. Data for the rad18 strain (AID 177); conditions: S. cerevisiae rad18 mutant growth inhibition, active compounds read high
In short: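 Test articles were incubated with altered yeast defective in DNA damage repair. Results are given as inhibition of growth versus vehicle.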

[17] = at 5.0 µM (retest, dose inferred, filed as 0.5)
[18] = at 50.0 µM (retest, dose inferred, filed as 5.0)

Measured: growth inhibition

N#Cc1c(N)[nH]c2ccc(Sc3ccccc3)cc12
active: [1]; at 33.0 µM 94% | [1]; at 100.0 µM 81% | [2]; at 33.0 µM 82% | [2]; at 100.0 µM 93% | [4]; at 33.0 µM 96% | [4]; at 100.0 µM 97% | [5]; at 33.0 µM 93% | [5]; at 100.0 µM 96% | [6]; at 33.0 µM 93% | [6]; at 100.0 µM 97% | [7]; at 33.0 µM 95% | [7]; at 100.0 µM 97% | [9]; at 33.0 µM 95% | [9]; at 100.0 µM 96% | [11]; at 33.0 µM 93% | [11]; at 100.0 µM 96% | [12]; at 33.0 µM 92% | [12]; at 100.0 µM 96% | [13]; at 33.0 µM 96% | [13]; at 100.0 µM 97% | [14]; at 33.0 µM 95% | [14]; at 100.0 µM 97% | [15]; [18] 85% | [15]; at 50.0 µM 70.5% | [16]; at 11.0 µM 87% | [16]; at 33.0 µM 95% | [16]; at 100.0 µM 96%
inactive: [1]; at 1.2 µM 1% | [1]; at 3.7 µM 0% | [1]; at 11.0 µM 14% | [2]; at 1.2 µM 1% | [2]; at 3.7 µM 5% | [2]; at 11.0 µM 1% | [3]; at 1.2 µM 3% | [3]; at 3.7 µM 6% | [3]; at 11.0 µM 19% | [3]; at 33.0 µM 33% | [3]; at 100.0 µM 51% | [4]; at 1.2 µM -1% | [4]; at 3.7 µM -2% | [4]; at 11.0 µM 9% | [5]; at 1.2 µM 1% | [5]; at 3.7 µM 0% | [5]; [17] -3% | [5]; at 11.0 µM 23% | [5]; [18] 44% | [5]; at 50.0 µM 46.1% | [6]; at 1.2 µM -2% | [6]; at 3.7 µM 2% | [6]; [17] -22% | [6]; at 11.0 µM 6% | [6]; [18] -6% | [6]; at 50.0 µM 62.8% | [7]; at 1.2 µM 1% | [7]; at 3.7 µM 4% | [7]; at 11.0 µM 7% | [8]; [17] -3% | [8]; [18] 40% | [8]; at 50.0 µM 52.9% | [9]; at 1.2 µM -6% | [9]; at 3.7 µM -22% | [9]; at 11.0 µM 12% | [10]; [17] -3% | [10]; [18] 14% | [10]; at 50.0 µM -0.8% | [11]; at 1.2 µM -5% | [11]; at 3.7 µM -6% | [11]; [17] 12% | [11]; at 11.0 µM 6% | [11]; [18] 51% | [11]; at 50.0 µM 52.4% | [12]; at 1.2 µM 0% | [12]; at 3.7 µM 1% | [12]; at 11.0 µM 4% | [13]; at 1.2 µM -1% | [13]; at 3.7 µM 3% | [13]; at 11.0 µM 11% | [14]; at 1.2 µM -3% | [14]; at 3.7 µM 5% | [14]; at 11.0 µM 23% | [15]; [17] 19% | [16]; at 1.2 µM 12% | [16]; at 3.7 µM 37%
